Screens from PubChem.
D1 ag – Allosteric Agonists of the Human D1 Dopamine Receptor: qHTS; activation, % at 2 µM; HEK293 T-REx D1 cells, calcium flux, agonist mode; 360,000 tested, 1% active; AID 504660, 2011
Target sequence (P21728 whole entry, looked up): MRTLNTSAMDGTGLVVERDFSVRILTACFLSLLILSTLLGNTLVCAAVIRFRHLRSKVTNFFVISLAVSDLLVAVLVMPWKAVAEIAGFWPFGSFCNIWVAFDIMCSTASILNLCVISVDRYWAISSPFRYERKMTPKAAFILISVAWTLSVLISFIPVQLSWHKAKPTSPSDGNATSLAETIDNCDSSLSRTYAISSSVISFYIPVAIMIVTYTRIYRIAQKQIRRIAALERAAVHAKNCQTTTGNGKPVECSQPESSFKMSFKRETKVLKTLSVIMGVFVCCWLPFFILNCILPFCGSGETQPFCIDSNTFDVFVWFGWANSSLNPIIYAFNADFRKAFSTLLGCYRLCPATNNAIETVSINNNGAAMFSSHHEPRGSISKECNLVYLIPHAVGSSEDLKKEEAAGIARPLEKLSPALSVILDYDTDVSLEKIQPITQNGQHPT
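Tetracycline-induced HEK293 TREx D1 cells, force-coupled to calcium signalling, were dye-loaded with a no-wash calcium kit. Compound was pin-added after a 10 s baseline. Fluorescence was read kinetically at 1 cycle/s for 180 s, with calcium rises flagged as agonism.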
TRHR agonist – qHTS for Small Molecule Agonists and Allosteric Enhancers of Human TRH Receptor: Primary Screen for Agonists; Thyrotropin-releasing hormone receptor (Homo sapiens), P34981; TRHR cells, calcium flux fluo-8, FDSS agonist mode; activation, % at 2 µM; 360,000 tested, 0.18% active; AID 493084, 2011
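Steps: seed TRHR cells overnight; add fluo-8 no-wash Ca dye, RT 30 min–1.5 h; record 10 s baseline; pin-transfer compounds; monitor fluorescence 1 cycle/s for the agonist window. Calcium increases flag candidate agonists.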
TRHR enhancer – qHTS for Small Molecule Agonists and Allosteric Enhancers of Human TRH Receptor: Primary Screen for Enhancers; 360,000 tested, 0.66% active; enhancement, % at 2 µM; TRHR cells, fluo-8 calcium fluorescence, EC20 TRH enhancement; Thyrotropin-releasing hormone receptor (Homo sapiens), P34981; in the data active means enhancement above about 30%
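Enhancer read-out: after compound pinning and an initial kinetic agonist-mode read, an EC20 of TRH (10 nM final) was injected and fluo-8 calcium signal (Ex 480/Em 530) followed at 1 s/cycle for 100 cycles in TRHR-expressing cells.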
D1 antag – Antagonist of Human D 1 Dopamine Receptor: qHTS | D(1A) dopamine receptor (Homo sapiens), P21728 | HEK293 TREx D1 cells, calcium flux, dopamine EC80; stronger effect = lower value | activity change, negative = inhibition, % at 10 µM | 360,000 tested, 3.2% active; in the data active means activity change below about -30%
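Allosteric or orthosteric antagonism assessed as attenuation of the calcium response to EC80 dopamine, added 180 s after compound, in induced HEK293 Trex D1 cells loaded with no-wash calcium dye.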
D1 PAM – Potentiators of Human D1 Dopamine Receptor: qHTS; D(1A) dopamine receptor (Homo sapiens), P21728; HEK293 TREx D1 cells, calcium flux, dopamine EC20 potentiation; potentiation, % at 10 µM; 360,000 tested, 0.036% active; AID 504651, 2011; in the data active means potentiation above about 30%
Of the large screens only hits and unclear results are named; the others gave an inactive call; ! = not confirmed by another sample. The list is not random: actives were taken first. Their share in the collection is about 4.7%. Unless noted, no stated cut-off is given here; in the data, active means activation above about 30%; inactive means the rest.

Cn1ncc2c(N3CCN(c4ccc(F)cc4)CC3)ncnc21	none
CN(C)C(=O)/C(=C/c1ccc(-c2cccc([N+](=O)[O-])c2)o1)NC(=O)c1ccccc1	D1 antag -56
COc1ccc(C(=O)Nc2cccc(C(=O)OCc3cc(=O)n4nc(C5CC5)sc4n3)c2)cc1	none
CC(=NCCc1ccccc1)C1=C(O)CSC1=O	D1 antag -46
Nc1ccc2cn[nH]c2c1	none
C/C(CC(=O)Nc1ccccc1)=N\NC(=O)COc1ccc(C)cc1Br	TRHR enhancer 33.7
Cn1c(-c2ccc(Cl)nc2)nc2cc(Cl)ccc21	D1 antag -33.4
CCc1ccc(NC(=O)CC2C(=O)N(c3ccc(Cl)cc3)C(=O)N2Cc2cccs2)cc1 (configuration not stated)	none
O=C(CCCN1CCC(C(=O)c2ccc(F)cc2)CC1)c1ccc(F)cc1	D1 antag -85
O=C(c1cc2cc(F)ccc2[nH]1)N1CCCC(Nc2ccc(F)cc2)C1 (configuration not stated)	D1 antag -35
CCOc1cc(/C=N/O)ccc1OCc1ccc([N+](=O)[O-])cc1	none
CCOc1cc2c(cc1OCC)CN(C(=O)c1cccc(S(=O)(=O)N3CCCC3)c1)CC2	D1 antag -36.0
Cc1cc(C(=O)O)ccc1-c1ccc(/C=C2\SC(=O)N(CC(=O)Nc3ccc4c(c3)OCO4)C2=O)o1	D1 ag 43.1
CC(C)CC(NC(=O)c1cccc(Cl)c1)C(=O)O (configuration not stated)	none
COc1ccccc1N(C)S(=O)(=O)c1ccc(C(=O)Nc2ccc3nc(C)sc3c2)cc1	D1 antag -44
COc1ccc(CN(C(=O)c2snc(C(N)=O)c2N)C(C(=O)NC2CCCC2)c2cc(OC)ccc2OC)cc1 (configuration not stated)	TRHR enhancer 34.4
COC(=O)c1nnn(CC(=O)NC(=O)Nc2ccccc2F)c1C(=O)OC	TRHR enhancer 31.0!
Cc1ccc(C)c(OCCCNC2CCCC2)c1C	D1 ag 41.8, D1 antag -35.3
CN(C)c1ccc(NS(=O)(=O)c2ccc(-c3csnn3)cc2)cc1	D1 ag 30.3
Cc1cc(NCc2ccccc2)c2ccccc2n1	none
COc1ccc(CCNc2nc(C)nc3c2nnn3Cc2ccccc2)cc1	D1 antag -56.7
COc1ccc([C@H]2CC(=O)C=C(c3ccc(NC(C)=O)cc3)C2)cc1OC	none (no result: D1 antag)
CN1CCOc2cc(S(=O)(=O)NCc3ccc(S(N)(=O)=O)cc3)ccc21	none
N=c1oc2c3c4c(cc2cc1C(=O)Nc1ccccc1)CCCN4CCC3	D1 ag 385, TRHR agonist 94, D1 antag -88
COc1ccc(CN(CCc2ccccc2)Cc2ccccc2)cc1OC	none
CCSc1ncc(Cl)c(C(=O)Nc2ccc(S(=O)(=O)N(C)c3ccccc3)cc2)n1	none
Cn1nc(C(=O)NCc2ccccc2)cc1C(=O)NCc1ccccc1	none
CCOC(=O)c1ccccc1NC(=O)CSc1nc2ncccc2o1	none
CCOc1ccccc1NC(=O)Cn1cc(C(=O)c2ccc(Cl)cc2)c(=O)c2ccc(C)nc21	none
Cc1ccc(CCNC(=O)c2cc3ccccn3n2)cc1	none
COC(=O)c1ccc(NC(=O)Nc2ccc(F)cc2)cc1	D1 antag -36.3
Cc1cc(Br)ccc1NC(=O)CNC(=O)c1ccc(-n2cncn2)c([N+](=O)[O-])c1	none
COc1cccc(NC(=O)C(=O)NCC(c2ccc3c(c2)OCO3)N2CCOCC2)c1 (configuration not stated)	none
COc1ccc(C(=O)Nc2ccc(NC(=O)c3ccco3)cc2)cc1	TRHR enhancer 39
CN1CCN(C(=O)CCCN2C(=O)/C(=C/c3ccccc3)SC2=S)CC1	none
CCn1c(-c2ccsc2)nc2c1c(=O)[nH]c(=O)n2Cc1ccccc1	D1 antag -52
CCCCN(C)C1=CC2=CC(=C(C#N)C#N)CCC2CC1 (configuration not stated)	D1 ag 489.8, TRHR agonist 261.2, D1 antag -85.1
COc1cccc(C(=O)NCCc2csc3nc(-c4ccccc4F)nn23)c1OC	TRHR enhancer 35
CC(C)(C)NC(=O)CN(Cc1ccco1)C(=O)CCC(=O)Nc1nccs1	D1 antag -31
O=C(/C=C/c1cccc([N+](=O)[O-])c1)NCc1ccc2c(c1)OCO2	none
O=C(Cc1csc(Nc2nc(=S)[nH]c3ccccc23)n1)NCc1ccc(Cl)cc1	D1 antag -97.0
Cc1nc(Nc2ccc(Cl)c(Cl)c2)sc1C(=O)Nc1ccccc1	D1 antag -52
Cc1cc2c(cc3c(SCc4ccc(Cl)cc4)nncn32)o1	none
Cc1nc2cc(C(=O)O)ccc2n1-c1ccc(C(C)C)cc1	none
OCC1(Cc2ccccc2F)CCCN(Cc2c(F)ccc(F)c2F)C1 (configuration not stated)	TRHR enhancer 30
O=S(=O)(NCc1cccs1)c1ccc(Br)cc1	D1 antag -33
Cc1ccc(-n2ncc3c(Nc4cccc(C)c4)ncnc32)cc1	D1 antag -33.2
C=Cc1ccc(Cn2c(=O)cc(C)c3c(C)nn(C)c32)cc1	D1 ag 50.9
Cc1ccc(-c2noc(CNC(=O)c3ccccc3)n2)cc1	none
CN(CC(=O)Nc1ccccc1C(F)(F)F)C(=O)c1ccc2c(=O)n3c(nc2c1)CCC3	D1 antag -32
Cc1oc2ccc(O)c(CN3CCCCCC3)c2c1C(=O)Nc1cccc(C(F)(F)F)c1	none
CC(=O)N1CCCc2cc(S(=O)(=O)N(Cc3ccccc3)C(C)C)ccc21	none
COC(=O)c1ccc(NS(=O)(=O)c2ccccc2)o1	D1 antag -33
c1coc(-c2nc3ccccn3c2Nc2ccc3c(c2)OCCO3)c1	D1 antag -48.6
Cn1c(=O)c(/C=C/c2ccc(F)cc2)nc2ccccc21	none
COc1ccccc1N1CC(C)(C)C(=O)N(C(=O)c2ccc(C)cc2)C1=S	D1 antag -44.5
COc1cccc(CC2(CO)CCCN(C/C=C/c3ccccc3OC)C2)c1 (configuration not stated)	D1 ag 33
COc1ccccc1N(C)S(=O)(=O)c1ccc(C(=O)N(C)Cc2ccc(OC(F)F)cc2)cc1	D1 antag -41
CCCn1c(SCc2nc(-c3ccc(OC)c(OC)c3)no2)nnc1-c1ccccc1	none
